Reference: the supplement of paper PMC11732987, “Enantioselective OTUD7B fragment discovery through chemoproteomics screening and high-throughput optimisation” (Communications Chemistry, 2025)

Experiments:
Test in all cases: log2 ratio of Biotin-Ahx-Ub-VS probe labelling (fragment/DMSO); higher = less target engagement (more negative = stronger competition), active = hit call of the paper (q ≤ 0.05, log2 ratio ≤ -1)
Details in all cases: compound concentration: 200 uM; treatment time: 3 h
USP34 = USP34 (UniProt Q70CQ2)
Sequence of USP34 (Q70CQ2 whole entry, the tested form may be a part): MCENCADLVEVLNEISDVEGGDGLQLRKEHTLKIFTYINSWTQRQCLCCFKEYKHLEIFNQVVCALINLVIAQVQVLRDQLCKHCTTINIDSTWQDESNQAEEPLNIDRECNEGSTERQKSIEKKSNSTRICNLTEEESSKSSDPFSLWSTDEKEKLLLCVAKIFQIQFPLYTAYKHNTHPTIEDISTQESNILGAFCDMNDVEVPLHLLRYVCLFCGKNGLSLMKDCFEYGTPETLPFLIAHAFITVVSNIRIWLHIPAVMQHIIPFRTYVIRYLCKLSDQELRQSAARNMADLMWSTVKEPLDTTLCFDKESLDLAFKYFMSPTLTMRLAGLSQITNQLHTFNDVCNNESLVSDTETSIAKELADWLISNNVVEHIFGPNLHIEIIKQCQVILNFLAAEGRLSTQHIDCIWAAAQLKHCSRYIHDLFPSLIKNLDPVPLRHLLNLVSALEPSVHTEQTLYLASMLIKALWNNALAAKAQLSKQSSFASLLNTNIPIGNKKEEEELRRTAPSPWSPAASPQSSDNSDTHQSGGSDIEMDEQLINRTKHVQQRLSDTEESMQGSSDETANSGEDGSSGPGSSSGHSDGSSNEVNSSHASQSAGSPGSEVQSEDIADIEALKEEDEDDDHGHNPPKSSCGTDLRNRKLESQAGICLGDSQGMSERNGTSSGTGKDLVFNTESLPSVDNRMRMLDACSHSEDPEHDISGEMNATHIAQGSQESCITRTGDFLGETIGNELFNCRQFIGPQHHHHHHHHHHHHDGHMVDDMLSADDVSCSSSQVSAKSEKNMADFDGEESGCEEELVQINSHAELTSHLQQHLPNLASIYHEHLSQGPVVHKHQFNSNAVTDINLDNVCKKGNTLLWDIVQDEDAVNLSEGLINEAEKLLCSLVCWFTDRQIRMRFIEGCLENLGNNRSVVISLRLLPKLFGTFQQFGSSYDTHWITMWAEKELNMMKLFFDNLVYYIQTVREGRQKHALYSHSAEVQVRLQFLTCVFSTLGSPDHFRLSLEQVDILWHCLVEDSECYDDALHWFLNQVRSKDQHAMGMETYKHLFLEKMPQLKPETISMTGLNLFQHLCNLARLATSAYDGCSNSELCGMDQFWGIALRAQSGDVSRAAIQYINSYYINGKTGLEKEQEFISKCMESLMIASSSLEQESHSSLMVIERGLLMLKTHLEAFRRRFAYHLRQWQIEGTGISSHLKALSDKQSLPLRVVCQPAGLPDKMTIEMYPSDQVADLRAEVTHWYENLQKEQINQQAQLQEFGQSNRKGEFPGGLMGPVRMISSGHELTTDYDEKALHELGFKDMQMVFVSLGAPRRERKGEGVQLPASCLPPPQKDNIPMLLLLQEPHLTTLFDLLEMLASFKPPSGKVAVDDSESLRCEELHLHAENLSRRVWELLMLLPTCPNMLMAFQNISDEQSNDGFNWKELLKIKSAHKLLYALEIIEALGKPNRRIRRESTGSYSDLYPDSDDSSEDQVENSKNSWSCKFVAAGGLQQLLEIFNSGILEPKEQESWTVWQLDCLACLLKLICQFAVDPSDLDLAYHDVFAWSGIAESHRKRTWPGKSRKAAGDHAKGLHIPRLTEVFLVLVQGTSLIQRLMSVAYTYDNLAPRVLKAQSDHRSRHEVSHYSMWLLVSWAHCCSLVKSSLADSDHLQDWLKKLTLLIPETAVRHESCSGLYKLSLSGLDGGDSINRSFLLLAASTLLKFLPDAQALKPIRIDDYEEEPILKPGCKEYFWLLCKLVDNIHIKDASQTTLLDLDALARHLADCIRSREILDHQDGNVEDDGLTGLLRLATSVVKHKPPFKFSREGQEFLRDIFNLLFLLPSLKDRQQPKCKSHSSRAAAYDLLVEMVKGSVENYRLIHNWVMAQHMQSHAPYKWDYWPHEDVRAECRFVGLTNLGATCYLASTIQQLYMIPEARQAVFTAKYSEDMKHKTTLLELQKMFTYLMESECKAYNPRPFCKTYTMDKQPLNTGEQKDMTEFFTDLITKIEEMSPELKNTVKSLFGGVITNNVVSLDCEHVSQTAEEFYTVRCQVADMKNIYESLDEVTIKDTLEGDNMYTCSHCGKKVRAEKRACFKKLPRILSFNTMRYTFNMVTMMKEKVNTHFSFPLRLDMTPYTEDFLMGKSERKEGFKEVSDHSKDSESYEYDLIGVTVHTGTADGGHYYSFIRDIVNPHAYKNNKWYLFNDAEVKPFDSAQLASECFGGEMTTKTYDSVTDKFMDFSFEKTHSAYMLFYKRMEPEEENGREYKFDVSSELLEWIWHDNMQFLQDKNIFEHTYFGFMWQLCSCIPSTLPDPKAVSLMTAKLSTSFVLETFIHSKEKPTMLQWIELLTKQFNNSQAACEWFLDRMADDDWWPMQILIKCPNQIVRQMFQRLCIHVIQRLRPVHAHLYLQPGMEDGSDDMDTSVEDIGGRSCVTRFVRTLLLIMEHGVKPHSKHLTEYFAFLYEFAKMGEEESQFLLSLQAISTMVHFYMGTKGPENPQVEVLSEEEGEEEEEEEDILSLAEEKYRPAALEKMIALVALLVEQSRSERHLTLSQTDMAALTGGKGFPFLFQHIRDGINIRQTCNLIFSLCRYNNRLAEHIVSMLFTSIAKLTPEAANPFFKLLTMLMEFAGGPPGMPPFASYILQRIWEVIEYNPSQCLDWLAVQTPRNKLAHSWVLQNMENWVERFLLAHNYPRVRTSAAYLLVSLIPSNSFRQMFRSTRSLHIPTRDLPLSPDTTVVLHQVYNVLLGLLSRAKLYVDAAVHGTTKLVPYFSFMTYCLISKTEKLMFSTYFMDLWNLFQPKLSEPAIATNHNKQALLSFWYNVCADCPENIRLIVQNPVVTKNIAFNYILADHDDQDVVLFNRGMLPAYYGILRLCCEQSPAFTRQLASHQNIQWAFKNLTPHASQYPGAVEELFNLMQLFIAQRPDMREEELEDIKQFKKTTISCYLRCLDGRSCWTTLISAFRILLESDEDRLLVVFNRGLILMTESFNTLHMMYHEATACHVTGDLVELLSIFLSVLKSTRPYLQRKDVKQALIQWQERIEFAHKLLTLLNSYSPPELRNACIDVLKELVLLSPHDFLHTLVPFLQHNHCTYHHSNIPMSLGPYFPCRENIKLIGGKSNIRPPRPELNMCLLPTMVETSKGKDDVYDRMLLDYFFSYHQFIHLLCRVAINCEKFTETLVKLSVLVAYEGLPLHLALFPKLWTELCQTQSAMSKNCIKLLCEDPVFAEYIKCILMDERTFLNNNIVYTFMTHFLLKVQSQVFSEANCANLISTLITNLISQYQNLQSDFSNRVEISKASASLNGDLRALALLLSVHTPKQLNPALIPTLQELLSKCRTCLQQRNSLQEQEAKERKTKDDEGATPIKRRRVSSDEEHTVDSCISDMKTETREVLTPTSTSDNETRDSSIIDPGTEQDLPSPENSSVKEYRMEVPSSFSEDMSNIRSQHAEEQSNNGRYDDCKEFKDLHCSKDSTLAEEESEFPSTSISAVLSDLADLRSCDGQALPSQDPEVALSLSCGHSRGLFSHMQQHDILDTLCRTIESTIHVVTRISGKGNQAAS
Method in brief: (§1)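 Each value is an average log2 ratio of fragment to vehicle, tested by unpaired t-test. The underlying Spectronaut label-free quantities were global-median-normalised, and only proteins with ≥2 unique peptides were included. Triplicate HEK293T lysate samples (495 µg) were exposed to fragment at 200 µM or vehicle for 3 h, then to Biotin-Ahx-Ub-VS at 0.5 µM final for 1 h, before NeutrAvidin enrichment of labelled DUBs, LysC and trypsin digestion, and diaPASEF LC-MS/MS.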

USP36 = target: T1, USP36 (UniProt Q9P275)
T1 sequence (whole entry): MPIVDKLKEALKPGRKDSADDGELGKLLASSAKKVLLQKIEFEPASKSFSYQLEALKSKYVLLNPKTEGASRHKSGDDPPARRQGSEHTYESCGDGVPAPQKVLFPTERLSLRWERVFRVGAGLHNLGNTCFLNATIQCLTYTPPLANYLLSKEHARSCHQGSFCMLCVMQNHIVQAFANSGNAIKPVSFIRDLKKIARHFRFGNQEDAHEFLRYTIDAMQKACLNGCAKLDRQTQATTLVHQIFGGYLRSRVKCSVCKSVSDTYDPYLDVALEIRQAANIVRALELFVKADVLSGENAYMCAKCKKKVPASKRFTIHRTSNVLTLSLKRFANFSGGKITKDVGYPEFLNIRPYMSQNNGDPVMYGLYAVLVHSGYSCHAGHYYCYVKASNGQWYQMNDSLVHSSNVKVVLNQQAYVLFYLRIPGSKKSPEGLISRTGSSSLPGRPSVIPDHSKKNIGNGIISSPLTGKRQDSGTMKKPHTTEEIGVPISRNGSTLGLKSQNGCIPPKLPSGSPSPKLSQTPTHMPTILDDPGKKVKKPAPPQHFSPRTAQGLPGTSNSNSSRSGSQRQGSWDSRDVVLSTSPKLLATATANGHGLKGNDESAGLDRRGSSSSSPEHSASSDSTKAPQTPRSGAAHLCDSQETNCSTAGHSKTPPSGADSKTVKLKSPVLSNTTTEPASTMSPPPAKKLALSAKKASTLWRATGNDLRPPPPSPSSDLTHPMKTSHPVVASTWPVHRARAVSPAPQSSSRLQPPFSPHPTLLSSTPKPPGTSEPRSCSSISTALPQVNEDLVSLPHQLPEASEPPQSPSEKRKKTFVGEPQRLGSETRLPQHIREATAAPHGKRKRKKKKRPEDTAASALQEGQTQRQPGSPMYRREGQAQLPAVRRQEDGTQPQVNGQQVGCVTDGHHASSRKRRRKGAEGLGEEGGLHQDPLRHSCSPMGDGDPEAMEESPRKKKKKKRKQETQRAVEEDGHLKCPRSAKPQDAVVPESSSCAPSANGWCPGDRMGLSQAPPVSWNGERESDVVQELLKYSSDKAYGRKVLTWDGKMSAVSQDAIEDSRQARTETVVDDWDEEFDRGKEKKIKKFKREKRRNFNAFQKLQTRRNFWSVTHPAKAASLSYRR
Method in brief: as §1

USP38 = target: T2, USP38 (UniProt Q8NB14)
T2 sequence (whole entry): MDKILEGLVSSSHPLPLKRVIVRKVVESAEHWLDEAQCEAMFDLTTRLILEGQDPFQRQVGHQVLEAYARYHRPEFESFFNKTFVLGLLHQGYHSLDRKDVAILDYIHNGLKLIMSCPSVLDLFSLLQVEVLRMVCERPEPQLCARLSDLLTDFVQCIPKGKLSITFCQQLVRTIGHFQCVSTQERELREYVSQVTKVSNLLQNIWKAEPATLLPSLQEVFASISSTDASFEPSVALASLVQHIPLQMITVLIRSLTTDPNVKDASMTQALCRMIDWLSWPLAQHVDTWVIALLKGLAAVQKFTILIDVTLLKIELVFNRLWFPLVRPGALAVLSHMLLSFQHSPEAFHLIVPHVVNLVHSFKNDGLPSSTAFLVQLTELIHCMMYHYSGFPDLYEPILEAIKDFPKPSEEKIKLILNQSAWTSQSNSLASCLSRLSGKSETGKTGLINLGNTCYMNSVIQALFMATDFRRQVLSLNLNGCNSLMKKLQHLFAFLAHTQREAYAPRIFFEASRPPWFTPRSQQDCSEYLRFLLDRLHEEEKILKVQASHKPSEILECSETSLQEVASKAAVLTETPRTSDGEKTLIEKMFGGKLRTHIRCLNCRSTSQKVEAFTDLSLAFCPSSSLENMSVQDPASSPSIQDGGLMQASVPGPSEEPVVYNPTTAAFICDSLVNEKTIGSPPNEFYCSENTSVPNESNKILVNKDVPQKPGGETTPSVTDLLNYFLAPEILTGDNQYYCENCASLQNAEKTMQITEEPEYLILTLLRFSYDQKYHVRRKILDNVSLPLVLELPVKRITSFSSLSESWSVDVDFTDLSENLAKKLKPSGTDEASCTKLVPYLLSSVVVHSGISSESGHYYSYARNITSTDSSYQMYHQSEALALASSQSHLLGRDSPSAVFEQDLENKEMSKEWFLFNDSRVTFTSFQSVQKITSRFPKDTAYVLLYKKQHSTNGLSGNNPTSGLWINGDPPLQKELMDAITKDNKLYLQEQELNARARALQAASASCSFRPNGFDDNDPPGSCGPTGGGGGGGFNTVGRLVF
Method in brief: as §1

USP39 = target: T3, USP39 (UniProt Q53GS9)
T3 sequence (whole entry): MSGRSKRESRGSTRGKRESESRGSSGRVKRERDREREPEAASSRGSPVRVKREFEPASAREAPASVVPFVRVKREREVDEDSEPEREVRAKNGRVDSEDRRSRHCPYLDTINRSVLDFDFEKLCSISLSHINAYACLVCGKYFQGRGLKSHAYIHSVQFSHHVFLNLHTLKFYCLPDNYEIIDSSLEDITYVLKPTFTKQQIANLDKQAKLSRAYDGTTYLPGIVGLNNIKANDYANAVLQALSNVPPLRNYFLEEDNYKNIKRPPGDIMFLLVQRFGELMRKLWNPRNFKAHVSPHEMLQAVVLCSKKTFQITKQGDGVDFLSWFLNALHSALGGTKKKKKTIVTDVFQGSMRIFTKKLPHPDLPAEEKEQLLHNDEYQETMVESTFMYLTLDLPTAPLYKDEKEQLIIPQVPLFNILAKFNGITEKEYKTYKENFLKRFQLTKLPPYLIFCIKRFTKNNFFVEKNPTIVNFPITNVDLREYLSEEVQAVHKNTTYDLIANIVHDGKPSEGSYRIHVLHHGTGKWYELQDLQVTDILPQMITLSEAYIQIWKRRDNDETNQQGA
Method in brief: as §1

USP4 = target: T4, USP4 (UniProt Q13107)
T4 sequence (whole entry): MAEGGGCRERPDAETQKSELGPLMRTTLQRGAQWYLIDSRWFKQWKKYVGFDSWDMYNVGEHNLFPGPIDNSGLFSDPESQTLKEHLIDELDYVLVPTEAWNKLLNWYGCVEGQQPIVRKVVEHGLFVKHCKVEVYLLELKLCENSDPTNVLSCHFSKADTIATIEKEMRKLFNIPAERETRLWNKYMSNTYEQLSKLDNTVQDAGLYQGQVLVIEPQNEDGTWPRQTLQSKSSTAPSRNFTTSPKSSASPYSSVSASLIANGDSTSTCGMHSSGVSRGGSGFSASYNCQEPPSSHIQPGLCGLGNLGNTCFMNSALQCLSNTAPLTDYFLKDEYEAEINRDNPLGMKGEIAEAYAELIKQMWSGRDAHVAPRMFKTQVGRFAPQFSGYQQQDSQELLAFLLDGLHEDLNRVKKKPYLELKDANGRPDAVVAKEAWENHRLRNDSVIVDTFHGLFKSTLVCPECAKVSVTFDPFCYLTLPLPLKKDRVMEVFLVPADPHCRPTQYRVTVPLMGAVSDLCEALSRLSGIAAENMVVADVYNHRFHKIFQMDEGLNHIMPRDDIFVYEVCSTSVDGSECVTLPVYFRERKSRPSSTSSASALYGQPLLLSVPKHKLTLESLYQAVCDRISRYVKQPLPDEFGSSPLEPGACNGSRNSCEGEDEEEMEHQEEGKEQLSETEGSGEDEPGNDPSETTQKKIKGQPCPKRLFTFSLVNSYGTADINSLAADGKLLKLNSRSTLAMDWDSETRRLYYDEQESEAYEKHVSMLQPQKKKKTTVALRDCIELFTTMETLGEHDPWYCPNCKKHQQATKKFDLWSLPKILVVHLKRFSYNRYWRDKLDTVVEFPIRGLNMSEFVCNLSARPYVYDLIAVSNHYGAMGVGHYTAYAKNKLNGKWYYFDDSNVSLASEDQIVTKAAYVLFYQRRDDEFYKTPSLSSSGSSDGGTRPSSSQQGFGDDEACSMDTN
Method in brief: as §1

Measured: log2 ratio of Biotin-Ahx-Ub-VS probe labelling

CN(CCC(O)c1ccc(Br)cc1)C(=O)CCl (stereo not given)
inactive: USP34 -0.261 | USP36 -0.0809 | USP38 -0.17 | USP39 -0.00535 | USP4 -0.206
